Data from PubChem BioAssay (NCI).
About 83,000 compounds went through this panel and 20% of them were active in at least one assay; those are over-represented in the sample as a whole.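 Results are percent growth after 48 hours of single-concentration exposure. 100 means growth as in untreated cells, lower positive values show inhibition; negative values down to -100 show cell death.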 Active and inactive are the calls of the source. How the source made its calls: active means growth percent below 10; inactive means the rest.

Legend:
Experiment in all cases: NCI-60 one-dose screen, 48 h (100 = growth as untreated, 0 = no growth, -100 = all killed)
Details in all cases: 10 µM unless noted
T-47D breast = system: T-47D breast
BT-549 breast = system: BT-549 breast
MDA-MB-435 melanoma = system: MDA-MB-435 melanoma
SW-620 colon = system: SW-620 colon
MCF7 breast = system: MCF7 breast
HCT-116 colon = system: HCT-116 colon
HCC-2998 colon = system: HCC-2998 colon
KM12 colon = system: KM12 colon

Measured: growth

COc1cc(/C=C/C(=O)c2ccc(NC(=O)CSc3nnc(-c4ccc5nc(-c6ccccc6)[nH]c5c4)o3)cc2)cc(OC)c1OC
inactive: T-47D breast 89% | BT-549 breast 81.6% | MDA-MB-435 melanoma 94.1% | SW-620 colon 98.8% | MCF7 breast 43.9% | HCT-116 colon 40.8% | HCC-2998 colon 111% | KM12 colon 90%

Cc1ccc(C2CC(c3ccc(Nc4nc(NCCO)nc(Nc5ccc(Cl)cc5)n4)cc3)=Nc3c(N)nc(N)nc3N2)cc1 (centres undefined)
inactive: T-47D breast 60.1% | BT-549 breast 80.7%
active: MDA-MB-435 melanoma -93.1% | SW-620 colon -88.9% | MCF7 breast -68.4% | HCT-116 colon -97% | HCC-2998 colon -65.3% | KM12 colon -88%

O=c1[nH]c2cc(Cl)ccc2n1C1CCN(c2ccc3nnc(Cl)n3n2)CC1
inactive: T-47D breast 86.6% | BT-549 breast 94.2% | MDA-MB-435 melanoma 98.4% | SW-620 colon 93.4% | MCF7 breast 81.1% | HCT-116 colon 106% | HCC-2998 colon 100% | KM12 colon 96.5%

COc1ccc(/C=C/C(=O)c2nnn(-c3ccc(C(=O)O)cc3)c2C)cc1OC
inactive: T-47D breast 96.8% | BT-549 breast 95.7% | MDA-MB-435 melanoma 101% | SW-620 colon 110% | MCF7 breast 86.3% | HCT-116 colon 91.6% | HCC-2998 colon 106% | KM12 colon 101%

CCN1C(=O)N(CC)C2SC(N/N=C/c3ccc(F)cc3)=NC21 (centres undefined)
active: BT-549 breast -28.4% | MDA-MB-435 melanoma -35.8%
inactive: T-47D breast 64.8% | SW-620 colon 20.8% | MCF7 breast 17.5% | HCT-116 colon 13.7% | HCC-2998 colon 14.1% | KM12 colon 11.1%

COc1ccc(-c2nnc(SCc3ccc(O)c4ncccc34)o2)cc1
inactive: T-47D breast 27% | BT-549 breast 35.7% | MDA-MB-435 melanoma 24% | SW-620 colon 17.7% | MCF7 breast 14.9% | HCT-116 colon 23.1% | HCC-2998 colon 45.2% | KM12 colon 15.7%

COc1ccc(CCN2C(=O)CSC2=S)cc1OC
inactive: T-47D breast 52.7% | BT-549 breast 110% | MDA-MB-435 melanoma 93.6% | SW-620 colon 57.9% | MCF7 breast 29.3% | HCT-116 colon 99.6% | HCC-2998 colon 111% | KM12 colon 16.6%

O=C(CCCCCCN1CC(=O)N2[C@@H](c3cccc(Cl)c3)c3[nH]c4ccccc4c3C[C@H]2C1=O)NO
inactive: T-47D breast 19.6% | BT-549 breast 82.7% | MDA-MB-435 melanoma 31.2% | SW-620 colon 26.3% | MCF7 breast 38% | HCT-116 colon 14.8% | HCC-2998 colon 72.1% | KM12 colon 54.9%

O=C(NNc1nc2cc(F)ccc2n2cncc12)c1cnccn1
inactive: T-47D breast 33.7% | BT-549 breast 55% | MDA-MB-435 melanoma 25% | SW-620 colon 24.5% | MCF7 breast 14.8% | HCT-116 colon 23% | HCC-2998 colon 19.9% | KM12 colon 20.8%

C#CCOc1ccccc1C(Nc1ccccc1)c1nnnn1C1CCCCC1 (centres undefined)
inactive: T-47D breast 93% | BT-549 breast 109% | MDA-MB-435 melanoma 101% | SW-620 colon 104% | MCF7 breast 94.3% | HCT-116 colon 84.3% | HCC-2998 colon 106% | KM12 colon 94.6%

Oc1ccc(CSc2nnc(-c3ccncc3)o2)c2cccnc12
active: MCF7 breast 4.01% | HCT-116 colon 8.9%
inactive: T-47D breast 15.8% | BT-549 breast 23.7% | MDA-MB-435 melanoma 13.4% | SW-620 colon 16.4% | HCC-2998 colon 30.2% | KM12 colon 14.2%

CCOC(=O)/C(F)=C/C1CC1C1CCCCC1 (centres undefined)
inactive: T-47D breast 102% | BT-549 breast 124% | MDA-MB-435 melanoma 102% | SW-620 colon 101% | MCF7 breast 92.2% | HCT-116 colon 97.2% | HCC-2998 colon 107% | KM12 colon 104%

COc1ccc(-c2cc(-c3cccc4ccccc34)n3c(n2)nc2ccccc23)cc1OC
inactive: T-47D breast 19.2% | BT-549 breast 34.6% | MDA-MB-435 melanoma 47.3% | SW-620 colon 29.8% | MCF7 breast 15.4% | HCT-116 colon 31.5% | HCC-2998 colon 72% | KM12 colon 68.1%

Cc1ccc(NC(=O)c2ccc(CN3CCN(C)CC3)c(I)c2)cc1Oc1ccc(-c2[nH]nc3ncnc(N)c23)cc1
active: MDA-MB-435 melanoma -67.5% | SW-620 colon -67.3% | MCF7 breast -27% | HCT-116 colon -26.6%
inactive: T-47D breast 112% | BT-549 breast 103% | HCC-2998 colon 108% | KM12 colon 20.7%

CNC(=O)c1cc(Oc2ccc3nc(NC(=O)c4ccc(CN5CCCN(C)CC5)c(C(F)(F)F)c4)sc3c2)ccn1
inactive: BT-549 breast 83.2% | KM12 colon 30.3%
active: T-47D breast 7.14% | MDA-MB-435 melanoma -8.88% | SW-620 colon -70.9% | MCF7 breast -38.9% | HCT-116 colon 5.99% | HCC-2998 colon 4.85%

N#C/C(=C\c1ccc2ccccc2c1)C(=O)Nc1sc2c(c1C#N)CCC2
inactive: T-47D breast 87.5% | BT-549 breast 94.6% | MDA-MB-435 melanoma 107% | SW-620 colon 111% | MCF7 breast 94.8% | HCT-116 colon 106% | HCC-2998 colon 113% | KM12 colon 101%

COc1ccc([C@H]2[C@H](O)C(=O)N2c2cc(OC)c(OC)c(OC)c2)cc1O
active: BT-549 breast -9.8% | MDA-MB-435 melanoma -13.1% | MCF7 breast 8.66% | HCT-116 colon -8.58%
inactive: T-47D breast 75.8% | SW-620 colon 17% | HCC-2998 colon 19.5% | KM12 colon 13.1%

COc1ccc(S(=O)(=O)n2cc(C=O)c3ccccc32)c(OC)c1
inactive: T-47D breast 65.6% | BT-549 breast 64.2% | MDA-MB-435 melanoma 29.6% | SW-620 colon 35.4% | MCF7 breast 25.5% | HCT-116 colon 15.4% | HCC-2998 colon 110% | KM12 colon 95.4%

Cc1ccc(NC(=O)c2cc(/C=C/C(=O)NO)cc(C(F)(F)F)c2)cc1Nc1nccc(-c2cccnc2)n1
active: T-47D breast -5.93% | BT-549 breast -15.3% | MDA-MB-435 melanoma -2.82% | SW-620 colon -38.8% | MCF7 breast -17.5% | HCT-116 colon -12.9% | HCC-2998 colon -0.0369%
inactive: KM12 colon 16.4%

CCc1ccc(NC(=O)N[C@@H](Cc2cccc(F)c2)C(=O)N[C@@H]2C(=O)N3CCC[C@H]3C(=O)N3CCCC[C@H]3C(=O)N[C@@H](CO)C(=O)N3C[C@H](C)C[C@H]3C(=O)O[C@H]2C)c(F)c1
inactive: T-47D breast 23.1% | BT-549 breast 28.5% | MDA-MB-435 melanoma 20.3% | SW-620 colon 34.6% | MCF7 breast 14.9% | HCT-116 colon 10.8% | HCC-2998 colon 24.1% | KM12 colon 37.8%

Cn1cc(-c2nn3c(=O)cc(-c4ccccc4)nc3s2)c2cc(F)ccc21
active: MDA-MB-435 melanoma -5.19%
inactive: T-47D breast 64.2% | BT-549 breast 67% | SW-620 colon 41.9% | MCF7 breast 34.5% | HCT-116 colon 32.6% | HCC-2998 colon 79.5% | KM12 colon 55.2%

C=CCn1c(SCC(=O)Nc2cccc(C(=O)/C=C/c3ccccc3)c2)nc2ccccc2c1=O
inactive: T-47D breast 78.4% | BT-549 breast 107% | MDA-MB-435 melanoma 82.9% | SW-620 colon 12.2% | MCF7 breast 18.3% | HCC-2998 colon 96% | KM12 colon 57.5%
active: HCT-116 colon -3.91%

Cn1cc(-c2nn3cc(-c4ccncc4)nc3s2)c2cc(Cl)ccc21
active: HCT-116 colon -52.9%
inactive: T-47D breast 31.3% | BT-549 breast 46% | MDA-MB-435 melanoma 14.5% | SW-620 colon 18.8% | MCF7 breast 17% | HCC-2998 colon 36.3% | KM12 colon 56.5%

CCCC(=O)NC(c1cccnc1)c1cc(C(C)=O)c2cccnc2c1O (centres undefined)
inactive: T-47D breast 41.7% | BT-549 breast 32.2% | MDA-MB-435 melanoma 34.5% | SW-620 colon 38% | MCF7 breast 18.8% | HCT-116 colon 25.5% | HCC-2998 colon 24.9% | KM12 colon 21.4%

CCOC(=O)c1c(NC(=O)c2cccc(C(F)(F)F)c2)sc2c(CN3CCN(C)CC3)c(O)ccc12
active: MDA-MB-435 melanoma -81.5% | SW-620 colon -66.4% | MCF7 breast -85.4% | HCT-116 colon -82.6% | HCC-2998 colon -36.6% | KM12 colon -75.2%
inactive: T-47D breast 21% | BT-549 breast 102%

CC(=O)Nc1ccc(C)c(Nc2cc(-c3ccc(-n4cccn4)cc3)[nH]n2)c1
inactive: T-47D breast 53% | BT-549 breast 30.4% | SW-620 colon 31.5% | MCF7 breast 23.4% | HCT-116 colon 19.3% | HCC-2998 colon 83.2% | KM12 colon 30.8%
active: MDA-MB-435 melanoma -26.4%

COc1cc(/C=N/n2cnc3oc(-c4ccccc4)cc3c2=N)cc(CN2CCN(C)CC2)c1O
inactive: T-47D breast 99.4% | BT-549 breast 120% | MDA-MB-435 melanoma 98.6% | SW-620 colon 101% | MCF7 breast 89.3% | HCT-116 colon 80.6% | HCC-2998 colon 108% | KM12 colon 87.2%

COc1cnc2c(c1)C(=O)c1c-2n(CCCNCC2CC2)c(=O)c2cc(F)ccc12
inactive: MDA-MB-435 melanoma 10%
active: T-47D breast -21.2% | BT-549 breast -0.964% | SW-620 colon -29.6% | MCF7 breast -8.09% | HCT-116 colon -79.7% | HCC-2998 colon -41% | KM12 colon -8.57%
